This is an account of results in ChEMBL document CHEMBL3433997, “St. Jude Leishmania screening dataset” (2016).

Structures are written as SMILES. Several values for one entry are separate records, joined by “and”; a condition that tells them apart may be missing. Equal values may be shown once.

The target in one experiment is Solute carrier family 2, facilitated glucose transporter member 1 (Homo sapiens) (UniProt P11166). As to the kind of experiment: ST_JUDE_LEISH: Cytotoxicity at 2uM final concentration against transgenic Leishmania Mexicana promastigotes LmGLUT1 that are glucose transport deficient and complemented with the human glucose transporter GLUT1. Activity is measured by DNA content using SYBR green in vitro. The class given is functional.
Solute carrier family 2, facilitated glucose transporter member 1 (Homo sapiens), sequence (P11166 whole entry): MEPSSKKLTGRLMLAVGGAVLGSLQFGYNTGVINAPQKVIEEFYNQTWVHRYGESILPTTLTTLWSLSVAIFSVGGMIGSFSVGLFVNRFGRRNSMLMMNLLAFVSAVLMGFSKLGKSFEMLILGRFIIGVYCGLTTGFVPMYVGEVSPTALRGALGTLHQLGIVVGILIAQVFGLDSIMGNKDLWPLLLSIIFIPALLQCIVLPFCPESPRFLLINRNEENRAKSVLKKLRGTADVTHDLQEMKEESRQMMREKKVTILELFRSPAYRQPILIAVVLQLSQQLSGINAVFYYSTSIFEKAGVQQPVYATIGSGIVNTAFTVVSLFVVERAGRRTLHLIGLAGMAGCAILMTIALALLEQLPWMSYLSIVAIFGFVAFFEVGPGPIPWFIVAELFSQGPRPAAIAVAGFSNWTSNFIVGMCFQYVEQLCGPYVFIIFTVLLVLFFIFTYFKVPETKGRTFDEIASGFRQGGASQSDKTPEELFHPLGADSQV
As a reminder, the inhibition is the drop in the measured response relative to a control, in per cent. Turning to `CCCCCCc1cc(O)c2c3c(c(=O)oc2c1)CCN(C)C3`, the inhibition was 7.26%.
Still for that read-out and setting: with `O=C(/C=C/c1cc(F)c(F)cc1F)N1CCC(CN2CCC(c3c[nH]c4ccccc34)CC2)CC1` the figure was 0.47%.
The same measure, in the same setting: with `COc1ccc(CN2CCN(CCOC(c3ccccc3)c3ccccc3)CC2)c(O)c1` the figure was 3.13%; with `COc1ccc(C(=O)C2CC2CN2CC=C(c3c[nH]c4ccc(OC)nc34)CC2)cc1` (stereo not given), 1.91%; with `Cn1nc(-c2ccc(S(=O)(=O)NC3CCC(CN4CCC(c5c[nH]c6ccccc56)CC4)CC3)s2)cc1C(F)(F)F` (stereo not given), 5.26% and 1.76%.
With `CC(Cc1ccc(SC(C)(C)C)cc1)NCC(O)c1cccc(Cl)c1` (stereo not given), the inhibition was -1.59%.
Same read-out and setting: with `O=C(/C=C/c1ccc(Cl)c(Cl)c1)NCCCCCN1C2CCC1CC(c1c[nH]c3ccc(O)cc13)C2` (stereo not given) the figure was 0.54% and -0.84%; with `COc1cccc(C=CC(=O)NC2CCC(CN3CCC(c4c[nH]c5ccccc45)CC3)CC2)c1OC` (stereo not given), 1.83%.
On to `CCN(CC)CCN1C(=O)C(O)(c2ccccc2Cl)c2c1cc(C(N)=O)cc2C(F)(F)F` (stereo not given), for which the inhibition came out at 3.25%.
As to `CC(C)CNCc1cccc(-c2ccc(CN(C(=O)NC3CCCCC3)C3CCN(Cc4ccccc4)CC3)cc2)c1`, the inhibition turned out to be 4.72%.
Take `C/C=C1\CN2CC[C@H]1C[C@H]2[C@H](O)c1ccnc2ccc(O)cc12`: the inhibition is -0.15%.
With `COC(=O)C(C)(C)c1ccc(CC(C)NCC(O)c2cccc(C(F)(F)F)c2)cc1` (stereo not given), the inhibition turned out to be 10.5%.
Still for that read-out and setting: in the case of `CN(c1cc(NC(=O)c2ccc(F)cc2)ccn1)C1CCN(Cc2ccc(C#N)cc2)CC1` it was 2.42%; in that of `O=C(c1cc(C(=O)NCc2ccc(Cl)cc2)c(=O)n(Cc2ccc(Cl)cc2)c1)c1cc(Cl)ccc1O`, -1%.
The same measure, in the same setting: with `OC(CNC12CC3CC(CC(C3)C1)C2)c1cccc(C(F)(F)F)c1` (stereo not given) the figure was -1.52%; with `OC(CNC1CCCCCC1)c1ccc(Cl)c(Cl)c1` (stereo not given), -0.7%; with `O=C(/C=C/c1ccc(C(F)(F)F)cc1)NC1CCC(CN2CCC(c3c[nH]c4ccccc34)CC2)CC1` (stereo not given), 5.55% and -0.04%.
As to `CCCCCc1cc(O)c2c(c1)OC(C)(C)c1ccncc1-2`, the inhibition stood at 0.55%.
Still for that read-out and setting: in the case of `CNCCCCCCOc1ccc(CC(C)NCC(O)c2cccc(C(F)(F)F)c2)cc1` (stereo not given) it was 18.4%.
With `c1ccc(C(OCCC2CCN(Cc3cccc4cccnc34)CC2)c2ccccc2)cc1`, the inhibition was found to be 9.36%.
Regarding `NCC(=O)c1cc2c(cc1N)OCCO2`, the inhibition turned out to be 8.91%.
Consider `CC[C@H]1CN2CC[C@@H]1C[C@H]2[C@H](O)c1cc(N2CCC(O)(c3ccccc3)CC2)nc2ccc(OC)cc12`, for which the inhibition worked out at 5.33%.
As to `O=C(NC1CCC(CN2CCC(c3c[nH]c4ccccc34)CC2)CC1)c1[nH]c(=O)[nH]c(=O)c1F` (stereo not given), the inhibition is -0.09%.
The same measure, in the same setting: in the case of `COc1cccc(C2(NC[C@@H](O)[C@H](Cc3ccccc3)NC(=O)c3ccccc3)CCCCC2)c1` it was 0.07%.
Same read-out and setting: in the case of `O=C(/C=C/c1ccc(O)cc1)NC1CCC(CN2CCC(c3c[nH]c4ccccc34)CC2)CC1` (stereo not given) it was -4.73%.
On to `COc1cccc(/C=C/C(=O)NC2CCC(CN3CCC(c4c[nH]c5ccccc45)CC3)CC2)c1` (stereo not given), for which the inhibition is 2.16% and -1.74%.
The same measure, in the same setting: with `COc1ccc(C2CNCc3c2cc(OC)c(OC)c3Cl)cc1` (stereo not given) the figure was 4.33%; with `O=C(/C=C/c1ccc(Cl)c(Cl)c1)Nc1cccc(CN2CCC(c3c[nH]c4ccc(O)cc34)CC2)c1`, 0.9%.
On the same count and under the same terms, with `O=C(NC1CCC(CN2CCC(c3c[nH]c4ccccc34)CC2)CC1)c1csc(-c2ccc(C(F)(F)F)cc2Cl)n1` (stereo not given) the figure was 10.1%; with `O=C(/C=C/c1ccc(Cl)c(Cl)c1)NCC1CCCC(CN2CCC(c3c[nH]c4ccccc34)CC2)C1` (stereo not given), 2.54%; with `COC(=O)c1ccc(CC(C)NCC(O)c2ccc(F)c(Cl)c2)cc1` (stereo not given), 0.56%.
On the same count and under the same terms, in the case of `Clc1ccc2nccc(N3CCC(CN4CCC(c5c[nH]c6ccccc56)CC4)CC3)c2c1` it was 0.88%; in that of `O=C(/C=C/c1ccc(Cl)c(Cl)c1)N1CCC(CN2CCC(c3c(-c4ccccc4)[nH]c4ccccc34)CC2)CC1`, -1.32%; in that of `CNC(=O)c1ccc2[nH]cc(C3CCN(CC4CCC(NC(=O)/C=C/c5ccc(Cl)c(Cl)c5)CC4)CC3)c2c1` (stereo not given), 9.29%.
`NC(=O)c1ccc2[nH]cc(C3CCN(CC4CCC(NC(=O)/C=C/c5ccc(Cl)c(Cl)c5)CC4)CC3)c2c1` (stereo not given): the inhibition was -3.07% and 2.76%.
On to `COC(=O)c1ccc(CC(C)NCC(O)c2cccc(OCc3ccccc3)c2)cc1` (stereo not given), for which the inhibition came to 7.34%.
As for `COc1ccc(CCNCc2ccc3c(C)cc(N)nc3c2)cc1`, the inhibition is 0.82%.
For the molecule `CC1(C)CCCN(C(=O)Cc2ccc3c(c2)CCCC3)C1CN1CC=CC1` (stereo not given), the inhibition turned out to be 8.1%.
On the same count and under the same terms, with `COC(=O)c1ccc(CC(C)NCC(O)c2ccccc2Cl)cc1` (stereo not given) the figure was 0.96%.
Still for that read-out and setting: in the case of `O=C(/C=C/c1ccccc1O)NC1CCC(CN2CCC(c3c[nH]c4ccccc34)CC2)CC1` (stereo not given) it was -0.75% and -1.89%.

Another experiment deals with Hexose transporter 1 (Plasmodium falciparum) (UniProt O97467). As to the kind of experiment: ST_JUDE_LEISH: Cytotoxicity at 2uM final concentration against transgenic Leishmania Mexicana promastigotes LmPfHT that are glucose transport deficient and complemented with the Plasmodium falciparum hexose transporter. Activity is measured by DNA content using SYBR green in vitro. The class given is functional.
Consider `CCCCCCc1cc(O)c2c3c(c(=O)oc2c1)CCN(C)C3`, for which the inhibition worked out at 4.97%.
As for `O=C(/C=C/c1cc(F)c(F)cc1F)N1CCC(CN2CCC(c3c[nH]c4ccccc34)CC2)CC1`, the inhibition came to 1.36%.
Same read-out and setting: with `COc1ccc(CN2CCN(CCOC(c3ccccc3)c3ccccc3)CC2)c(O)c1` the figure was 2.42%; with `COc1ccc(C(=O)C2CC2CN2CC=C(c3c[nH]c4ccc(OC)nc34)CC2)cc1` (stereo not given), -1.74%.
Regarding `Cn1nc(-c2ccc(S(=O)(=O)NC3CCC(CN4CCC(c5c[nH]c6ccccc56)CC4)CC3)s2)cc1C(F)(F)F` (stereo not given), the inhibition is 4.54% and 4.39%.
Regarding `CC(Cc1ccc(SC(C)(C)C)cc1)NCC(O)c1cccc(Cl)c1` (stereo not given), the inhibition is -2.57%.
The same measure, in the same setting: with `O=C(/C=C/c1ccc(Cl)c(Cl)c1)NCCCCCN1C2CCC1CC(c1c[nH]c3ccc(O)cc13)C2` (stereo not given) the figure was 2.4% and -2.77%; with `COc1cccc(C=CC(=O)NC2CCC(CN3CCC(c4c[nH]c5ccccc45)CC3)CC2)c1OC` (stereo not given), 2.37%.
In the case of `CCN(CC)CCN1C(=O)C(O)(c2ccccc2Cl)c2c1cc(C(N)=O)cc2C(F)(F)F` (stereo not given), the inhibition is 2.29%.
On to `CC(C)CNCc1cccc(-c2ccc(CN(C(=O)NC3CCCCC3)C3CCN(Cc4ccccc4)CC3)cc2)c1`, for which the inhibition was 5.99%.
The same measure, in the same setting: with `C/C=C1\CN2CC[C@H]1C[C@H]2[C@H](O)c1ccnc2ccc(O)cc12` the figure was -0.16%.
For `COC(=O)C(C)(C)c1ccc(CC(C)NCC(O)c2cccc(C(F)(F)F)c2)cc1` (stereo not given), the inhibition is 6.92%.
On the same count and under the same terms, in the case of `CN(c1cc(NC(=O)c2ccc(F)cc2)ccn1)C1CCN(Cc2ccc(C#N)cc2)CC1` it was 2.29%.
On to `O=C(c1cc(C(=O)NCc2ccc(Cl)cc2)c(=O)n(Cc2ccc(Cl)cc2)c1)c1cc(Cl)ccc1O`, for which the inhibition is -1.29%.
Turning to `OC(CNC12CC3CC(CC(C3)C1)C2)c1cccc(C(F)(F)F)c1` (stereo not given), the inhibition is -1.19%.
On to `OC(CNC1CCCCCC1)c1ccc(Cl)c(Cl)c1` (stereo not given), for which the inhibition turned out to be 0.32%.
Consider `O=C(/C=C/c1ccc(C(F)(F)F)cc1)NC1CCC(CN2CCC(c3c[nH]c4ccccc34)CC2)CC1` (stereo not given), for which the inhibition is 5.47% and -0.38%.
Same read-out and setting: in the case of `CCCCCc1cc(O)c2c(c1)OC(C)(C)c1ccncc1-2` it was 0.66%; in that of `CNCCCCCCOc1ccc(CC(C)NCC(O)c2cccc(C(F)(F)F)c2)cc1` (stereo not given), 2.66%.
As to `c1ccc(C(OCCC2CCN(Cc3cccc4cccnc34)CC2)c2ccccc2)cc1`, the inhibition amounted to 8.53%.
For `NCC(=O)c1cc2c(cc1N)OCCO2`, the inhibition worked out at 9.43%.
`CC[C@H]1CN2CC[C@@H]1C[C@H]2[C@H](O)c1cc(N2CCC(O)(c3ccccc3)CC2)nc2ccc(OC)cc12`: the inhibition is 4.26%.
Same read-out and setting: with `O=C(NC1CCC(CN2CCC(c3c[nH]c4ccccc34)CC2)CC1)c1[nH]c(=O)[nH]c(=O)c1F` (stereo not given) the figure was 0.08%; with `COc1cccc(C2(NC[C@@H](O)[C@H](Cc3ccccc3)NC(=O)c3ccccc3)CCCCC2)c1`, -1.37%.
`O=C(/C=C/c1ccc(O)cc1)NC1CCC(CN2CCC(c3c[nH]c4ccccc34)CC2)CC1` (stereo not given): the inhibition was -2.63%.
The same measure, in the same setting: in the case of `COc1cccc(/C=C/C(=O)NC2CCC(CN3CCC(c4c[nH]c5ccccc45)CC3)CC2)c1` (stereo not given) it was -0.63% and -2.74%; in that of `COc1ccc(C2CNCc3c2cc(OC)c(OC)c3Cl)cc1` (stereo not given), 4.69%.
On the same count and under the same terms, with `O=C(/C=C/c1ccc(Cl)c(Cl)c1)Nc1cccc(CN2CCC(c3c[nH]c4ccc(O)cc34)CC2)c1` the figure was 1.55%; with `O=C(NC1CCC(CN2CCC(c3c[nH]c4ccccc34)CC2)CC1)c1csc(-c2ccc(C(F)(F)F)cc2Cl)n1` (stereo not given), 9.77%.
Still for that read-out and setting: with `O=C(/C=C/c1ccc(Cl)c(Cl)c1)NCC1CCCC(CN2CCC(c3c[nH]c4ccccc34)CC2)C1` (stereo not given) the figure was 3.43%; with `COC(=O)c1ccc(CC(C)NCC(O)c2ccc(F)c(Cl)c2)cc1` (stereo not given), 0.78%; with `Clc1ccc2nccc(N3CCC(CN4CCC(c5c[nH]c6ccccc56)CC4)CC3)c2c1`, 0.94%.
As for `O=C(/C=C/c1ccc(Cl)c(Cl)c1)N1CCC(CN2CCC(c3c(-c4ccccc4)[nH]c4ccccc34)CC2)CC1`, the inhibition is 1.74%.
For the molecule `CNC(=O)c1ccc2[nH]cc(C3CCN(CC4CCC(NC(=O)/C=C/c5ccc(Cl)c(Cl)c5)CC4)CC3)c2c1` (stereo not given), the inhibition is 7.99%.
`NC(=O)c1ccc2[nH]cc(C3CCN(CC4CCC(NC(=O)/C=C/c5ccc(Cl)c(Cl)c5)CC4)CC3)c2c1` (stereo not given): the inhibition is -1.26% and 2.22%.
Turning to `COC(=O)c1ccc(CC(C)NCC(O)c2cccc(OCc3ccccc3)c2)cc1` (stereo not given), the inhibition was 7.31%.
The same measure, in the same setting: with `COc1ccc(CCNCc2ccc3c(C)cc(N)nc3c2)cc1` the figure was 2.73%; with `CC1(C)CCCN(C(=O)Cc2ccc3c(c2)CCCC3)C1CN1CC=CC1` (stereo not given), 8.82%; with `COC(=O)c1ccc(CC(C)NCC(O)c2ccccc2Cl)cc1` (stereo not given), 0.22%.
The same measure, in the same setting: with `O=C(/C=C/c1ccccc1O)NC1CCC(CN2CCC(c3c[nH]c4ccccc34)CC2)CC1` (stereo not given) the figure was 0.85% and 0.08%.
